# Test results: PubChem BioAssay AID686978 (National Center for Advancing Translational Sciences (NCATS), 2013)
# Hit rate of the full screen: of about 420,000 compounds, about 64,000 (15%) were called active. Not shown: some 27% with an inconclusive outcome. The call rests on the fitted dose curve; in most records, active means well fitted inhibition curve with a large enough effect; inconclusive means small, poorly fitted or top-dose-only effect; inactive means flat fitted curve, though single readings scatter. These entries were drawn from the full list. Where a call stands in place of a potency, no number is given.
# Assay: qHTS for Inhibitors of human tyrosyl-DNA phosphodiesterase 1 (TDP1): qHTS in cells in absence of CPT; further: nearly all actives have a fitted effect of over 55% in size
# Conditions: DT40 Tdp1-/- hTDP1 cells, no CPT, ATP luminescence, 48 h; activity change, negative = growth inhibition: at 46.2 µM (top of the series)
# How it was run: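 A cellular qHTS used chicken DT40 cells lacking endogenous Tdp1 but carrying stably transfected human TDP1. Compounds were applied without camptothecin, and cell growth kinetics were judged by ATP-dependent luminescence after ≥48 hr.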
# Potency means the concentration at half of the fitted maximal effect.
row,Structure (SMILES),Potency
1,CC(=O)Nc1ccccc1-c1nc(CNC(=O)c2ccc(Cl)cc2)c(C)o1,inactive
2,COC(=O)c1ccc(NC(=O)c2cccc3c2C(=O)N(C2CCCCC2)C3)cc1,inactive
3,CC(C)=C1C2CCC1C1C(=O)N(NC(=O)c3ccco3)C(=O)C21 (centres undefined),inactive
4,CCOC(=O)C1=CN(Cc2ccc(Br)cc2)S(=O)(=O)NC1C (centres undefined),inactive
5,O=C1OC(NC(=O)c2ccccc2)C(N2CCOCC2)=C1Cl (centres undefined),inactive
6,O=C(COC(=O)c1cnc(Cl)c(Cl)c1)NCc1ccco1,inactive
7,C/C(=N\NC(=O)c1ccccc1C)c1ccc(N2CCOCC2)cc1,inactive
8,O=C(COC(=O)Cn1cnc2ccccc21)Nc1cccc2c1C(=O)c1ccccc1C2=O,9.2 µM (active)
9,Cc1ccc2[nH]cc(CCCN3C(=O)c4ccccc4C3=O)c2c1,inactive
10,CCOc1ccc2nc(SC(CC)C(=O)Nc3cc(C)on3)sc2c1 (centres undefined),18.4 µM (active)
11,CCCCNC(=O)N(O)C1N(/N=C/c2ccc(N(C)C)cc2)C(=S)SC1(C)C (centres undefined),inactive
12,Cc1ccc(N(C(=O)Cc2cccs2)C(C(=O)NCC2CCCO2)c2ccncc2)cc1 (centres undefined),inactive
13,CN(C)NC(=O)C(NC(=O)c1ccc(N)cc1)C12CC3CC(CC(C3)C1)C2 (centres undefined),inactive
14,OC(COc1ccc2c(c1)CCC2)CN1CCN(c2cccc(Cl)c2)CC1 (centres undefined),18.4 µM (active)
15,COC(=O)c1ccc(NC(=O)CSc2nc(N)c(NC(=O)c3ccc(Br)o3)c(=O)[nH]2)cc1,inactive
16,CS(=O)(=O)Nc1ccc(C2=NN(S(C)(=O)=O)C(c3cccs3)C2)cc1 (centres undefined),inactive
17,CCN(CC)c1ccc(NC(=O)c2ccc(Cl)nc2)cc1,2.59 µM (active)
18,CCN(CC)S(=O)(=O)c1ccc(N2CCCC2)c(NC(=O)c2ccc([N+](=O)[O-])o2)c1,23.1 µM (active)
19,COc1ccc2cc(S(=O)(=O)Nc3ccccn3)ccc2c1,inactive
20,Cc1cc(SCC(=O)NCCN2C(=O)CSC2=O)nc2ccccc12,inactive
21,COCCn1c(C)cc(C(=O)CN2c3cccc4cccc(c34)S2(=O)=O)c1C,inactive
22,COc1ccc(CC(=O)OC(C)C(=O)Nc2ccc(S(N)(=O)=O)cc2)cc1 (centres undefined),inactive
23,O=C(N/N=C/c1ccc([N+](=O)[O-])o1)c1cn(-c2ccccc2)nc1-c1ccc(F)cc1,5.8 µM (active)
24,Fc1cccc(Cl)c1CSc1ccc(-c2ccco2)nn1,inactive
25,COC(C[C@@H]1O[C@@H]1C(=O)[C@H](C)OCc1ccccc1)OC,inactive
26,FCOC(C(F)(F)F)C(F)(F)F,inactive
27,COc1cc(C(=S)N2CCOCC2)cc(OC)c1OC(=O)c1cc([N+](=O)[O-])cc([N+](=O)[O-])c1,inactive
28,O=C(CN1CCN(CC(=O)Nc2ccc3c(c2)OCO3)CC1)Nc1ccc(F)cc1,inactive
29,Oc1ccc(N=Nc2nccs2)c(O)c1,20.6 µM (active)
